According to PubChem BioAssay:
A number with no mark means an inactive call. Active and inactive are the calls of the source. Unless noted, no stated cut-off is given here; in the data, active means inhibition above about 44%; inactive means the rest.

Legend:
[1] = target: Nuclear receptor coactivator 3 (Homo sapiens) (UniProt Q9Y6Q9); test: SRC3 coactivator transcriptional activity inhibitors, confirmation, cell-based, luminescence, quadruplicate (AID 588792;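 active means mean inhibition over 43.08%, the solvent-only control mean plus 3 SD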;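 further: 0% = DMSO treated cells and 100% = gossypol at 36 µM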); details: HEK293 GAL4-SRC3 luciferase reporter, at 3.6 µM, hits give high values
[2] = tested on: transactivating tegument protein VP16 (Human herpesvirus 1), Gal4-VP16 luciferase reporter; test: VP16 transactivation inhibitors, counter-screen for SRC3 inhibitor project, cell-based, luminescence, high throughput (AID 588794; in the data active means inhibition above about 30%); details: mammalian cells, VP16-driven luciferase reporter luminescence; at 3.6 µM; hits give high values
[3] = target: Nuclear receptor coactivator 1 (Homo sapiens) (UniProt Q15788); test: SRC1 coactivator transcriptional activity inhibitors, confirmation, cell-based, luminescence, quadruplicate (AID 588820;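 active means mean inhibition above 46.68%, the untreated control wells mean plus 3 SD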;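 further: 0% = DMSO wells and 100% = gossypol 36 µM treated wells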); details: HEK293 GAL4-SRC1 luciferase reporter, at 3.6 µM, hits give high values
[4] = VP16 transactivation inhibitors, counter-screen for SRC1 inhibitor project, cell-based, luminescence, high throughput (AID 588824; in the data active means inhibition above about 25%); details: cell-based VP16 transactivation luciferase luminescence; at 3.6 µM; hits give high values
[5] = StAR promoter reporter inhibitors, counter-screen for LRH-1 inverse agonist project, cell-based, luminescence, high throughput (AID 651611; in the data active means inhibition above about 28%); details: StAR promoter luciferase reporter counterscreen, at 3.6 µM, hits give high values
[6] = target: Nuclear receptor subfamily 5 group A member 2 (Homo sapiens) (UniProt O00482); test: LRH-1 (NR5A2) inverse agonists, retest, confirmation, cell-based, luminescence (AID 651613; in the data active means inhibition above about 42%;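 further: HEK293T cells co-transfected with LRH-1 and StAR promoter luciferase reporter; 0% = vehicle wells and 100% = parental cells lacking receptor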); details: cell-based LRH-1 luciferase reporter, inverse agonism; at 3.6 µM; hits give high values
[7] = target: Steroidogenic factor 1 (Homo sapiens) (UniProt Q13285); test: SF1 (NR5A1) inverse agonists, counter-screen for LRH-1 inverse agonist project, cell-based, luminescence, high throughput (AID 651614); details: cell-based SF1 luciferase reporter, at 3.6 µM, hits give high values;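 further: cells cotransfected with StAR promoter reporter and SF1 expression vector; 0% = vehicle on cells with receptor and 100% = vehicle on cells lacking receptor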
[8] = VP16 transactivation reporter inhibitors, counter-screen for LRH-1 inverse agonist project, cell-based, luminescence, high throughput (AID 651615; in the data active means inhibition above about 33%); details: Gal4-VP16 luciferase reporter cells, at 3.6 µM, hits give high values
[9] = tested on: transactivating tegument protein VP16 (Human herpesvirus 1); test: VP16 transactivation reporter inhibitors, counter-screen for SRC2 inhibitor project, cell-based, luminescence, single concentration (AID 652007; in the data active means inhibition above about 36%); details: cell-based VP16 transactivation luciferase reporter, at 8.9 µM, hits give high values
[10] = target: Nuclear receptor coactivator 2 (Homo sapiens) (UniProt Q15596); test: SRC2 coactivator transcriptional activity inhibitors, confirmation, cell-based, luminescence, HEK293, triplicate (AID 652008;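 active means mean inhibition above 46.5%, the solvent-only control mean plus 3 SD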;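 further: 0% = DMSO-treated cells and 100% = Gossypol at 36 µM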); details: HEK293 GAL4-SRC2 luciferase reporter, at 8.9 µM, hits give high values
Sequence of Nuclear receptor coactivator 2 (Homo sapiens) (Q15596 whole entry, looked up, the tested form may be a part): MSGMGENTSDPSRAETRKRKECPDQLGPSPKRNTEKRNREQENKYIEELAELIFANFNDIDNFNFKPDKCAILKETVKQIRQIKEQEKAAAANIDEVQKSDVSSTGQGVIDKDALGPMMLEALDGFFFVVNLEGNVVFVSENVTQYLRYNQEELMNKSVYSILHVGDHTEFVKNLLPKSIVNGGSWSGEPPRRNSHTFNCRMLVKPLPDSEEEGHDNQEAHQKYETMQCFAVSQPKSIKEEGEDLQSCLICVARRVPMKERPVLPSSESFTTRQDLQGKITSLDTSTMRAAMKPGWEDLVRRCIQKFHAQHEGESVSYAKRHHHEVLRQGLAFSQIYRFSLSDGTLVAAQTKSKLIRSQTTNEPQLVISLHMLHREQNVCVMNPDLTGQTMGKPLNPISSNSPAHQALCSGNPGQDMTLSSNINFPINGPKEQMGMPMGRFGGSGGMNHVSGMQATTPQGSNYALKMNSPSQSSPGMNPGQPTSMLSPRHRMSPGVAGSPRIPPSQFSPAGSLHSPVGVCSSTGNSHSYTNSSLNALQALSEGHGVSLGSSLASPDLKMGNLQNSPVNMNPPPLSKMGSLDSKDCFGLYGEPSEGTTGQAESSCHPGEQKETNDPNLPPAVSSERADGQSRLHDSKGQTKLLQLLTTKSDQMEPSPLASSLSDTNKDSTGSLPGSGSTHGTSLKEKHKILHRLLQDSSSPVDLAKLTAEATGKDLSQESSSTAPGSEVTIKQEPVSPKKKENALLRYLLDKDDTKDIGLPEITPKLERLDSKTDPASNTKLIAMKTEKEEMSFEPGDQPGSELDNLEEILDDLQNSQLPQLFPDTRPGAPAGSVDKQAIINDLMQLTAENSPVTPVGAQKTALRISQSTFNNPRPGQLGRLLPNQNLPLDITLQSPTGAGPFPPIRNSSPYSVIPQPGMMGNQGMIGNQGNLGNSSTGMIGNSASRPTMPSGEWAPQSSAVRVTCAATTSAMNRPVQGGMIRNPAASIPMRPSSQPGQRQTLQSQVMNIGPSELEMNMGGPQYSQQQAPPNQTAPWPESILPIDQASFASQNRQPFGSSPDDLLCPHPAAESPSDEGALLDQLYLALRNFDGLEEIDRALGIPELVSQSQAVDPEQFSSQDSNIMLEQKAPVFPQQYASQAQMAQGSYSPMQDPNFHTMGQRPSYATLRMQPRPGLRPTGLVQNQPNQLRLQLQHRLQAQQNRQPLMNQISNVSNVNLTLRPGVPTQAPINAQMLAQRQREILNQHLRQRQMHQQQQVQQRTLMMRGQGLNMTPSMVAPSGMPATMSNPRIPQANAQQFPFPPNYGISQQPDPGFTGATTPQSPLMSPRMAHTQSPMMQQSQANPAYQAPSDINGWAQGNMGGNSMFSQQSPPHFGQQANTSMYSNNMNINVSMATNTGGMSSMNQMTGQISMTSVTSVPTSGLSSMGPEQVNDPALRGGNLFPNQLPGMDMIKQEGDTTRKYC

Sequence of Nuclear receptor coactivator 3 (Homo sapiens) (Q9Y6Q9 whole entry, looked up, the tested form may be a part): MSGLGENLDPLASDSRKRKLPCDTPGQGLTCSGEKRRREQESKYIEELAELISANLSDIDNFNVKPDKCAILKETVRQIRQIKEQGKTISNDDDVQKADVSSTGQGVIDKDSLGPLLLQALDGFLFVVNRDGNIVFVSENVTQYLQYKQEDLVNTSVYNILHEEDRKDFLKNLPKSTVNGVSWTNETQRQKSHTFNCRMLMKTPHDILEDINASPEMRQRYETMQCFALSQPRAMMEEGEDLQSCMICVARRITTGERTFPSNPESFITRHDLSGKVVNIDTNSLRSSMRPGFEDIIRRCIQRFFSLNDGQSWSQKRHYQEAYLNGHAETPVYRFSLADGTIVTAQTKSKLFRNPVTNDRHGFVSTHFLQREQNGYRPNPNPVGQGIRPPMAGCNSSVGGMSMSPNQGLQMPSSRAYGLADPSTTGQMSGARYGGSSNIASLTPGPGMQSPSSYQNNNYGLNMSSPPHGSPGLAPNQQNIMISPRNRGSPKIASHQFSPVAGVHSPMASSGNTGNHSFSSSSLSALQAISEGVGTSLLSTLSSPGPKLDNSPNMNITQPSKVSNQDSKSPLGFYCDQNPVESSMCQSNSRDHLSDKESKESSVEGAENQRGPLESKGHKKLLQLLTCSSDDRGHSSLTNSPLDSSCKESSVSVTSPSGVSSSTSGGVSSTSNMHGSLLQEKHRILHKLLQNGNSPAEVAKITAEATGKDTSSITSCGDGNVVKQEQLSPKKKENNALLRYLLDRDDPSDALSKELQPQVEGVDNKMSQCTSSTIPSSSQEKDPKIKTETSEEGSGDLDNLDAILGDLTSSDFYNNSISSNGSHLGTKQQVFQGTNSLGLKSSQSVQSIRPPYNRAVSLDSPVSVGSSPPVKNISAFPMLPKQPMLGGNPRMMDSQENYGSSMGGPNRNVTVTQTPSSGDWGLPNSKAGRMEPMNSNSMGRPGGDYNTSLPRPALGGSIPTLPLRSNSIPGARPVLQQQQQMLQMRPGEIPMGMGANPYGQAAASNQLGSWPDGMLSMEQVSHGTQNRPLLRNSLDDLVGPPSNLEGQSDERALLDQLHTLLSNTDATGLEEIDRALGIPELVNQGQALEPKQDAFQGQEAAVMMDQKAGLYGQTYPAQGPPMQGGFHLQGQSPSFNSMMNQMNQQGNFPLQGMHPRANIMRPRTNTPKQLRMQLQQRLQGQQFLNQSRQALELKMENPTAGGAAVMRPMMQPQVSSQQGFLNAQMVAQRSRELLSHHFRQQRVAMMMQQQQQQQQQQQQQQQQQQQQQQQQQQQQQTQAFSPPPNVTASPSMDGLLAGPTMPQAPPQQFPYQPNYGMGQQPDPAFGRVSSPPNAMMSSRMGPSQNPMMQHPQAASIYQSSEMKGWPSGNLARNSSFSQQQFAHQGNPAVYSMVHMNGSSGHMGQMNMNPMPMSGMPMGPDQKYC
Sequence of Nuclear receptor coactivator 1 (Homo sapiens) (Q15788 whole entry, looked up, the tested form may be a part): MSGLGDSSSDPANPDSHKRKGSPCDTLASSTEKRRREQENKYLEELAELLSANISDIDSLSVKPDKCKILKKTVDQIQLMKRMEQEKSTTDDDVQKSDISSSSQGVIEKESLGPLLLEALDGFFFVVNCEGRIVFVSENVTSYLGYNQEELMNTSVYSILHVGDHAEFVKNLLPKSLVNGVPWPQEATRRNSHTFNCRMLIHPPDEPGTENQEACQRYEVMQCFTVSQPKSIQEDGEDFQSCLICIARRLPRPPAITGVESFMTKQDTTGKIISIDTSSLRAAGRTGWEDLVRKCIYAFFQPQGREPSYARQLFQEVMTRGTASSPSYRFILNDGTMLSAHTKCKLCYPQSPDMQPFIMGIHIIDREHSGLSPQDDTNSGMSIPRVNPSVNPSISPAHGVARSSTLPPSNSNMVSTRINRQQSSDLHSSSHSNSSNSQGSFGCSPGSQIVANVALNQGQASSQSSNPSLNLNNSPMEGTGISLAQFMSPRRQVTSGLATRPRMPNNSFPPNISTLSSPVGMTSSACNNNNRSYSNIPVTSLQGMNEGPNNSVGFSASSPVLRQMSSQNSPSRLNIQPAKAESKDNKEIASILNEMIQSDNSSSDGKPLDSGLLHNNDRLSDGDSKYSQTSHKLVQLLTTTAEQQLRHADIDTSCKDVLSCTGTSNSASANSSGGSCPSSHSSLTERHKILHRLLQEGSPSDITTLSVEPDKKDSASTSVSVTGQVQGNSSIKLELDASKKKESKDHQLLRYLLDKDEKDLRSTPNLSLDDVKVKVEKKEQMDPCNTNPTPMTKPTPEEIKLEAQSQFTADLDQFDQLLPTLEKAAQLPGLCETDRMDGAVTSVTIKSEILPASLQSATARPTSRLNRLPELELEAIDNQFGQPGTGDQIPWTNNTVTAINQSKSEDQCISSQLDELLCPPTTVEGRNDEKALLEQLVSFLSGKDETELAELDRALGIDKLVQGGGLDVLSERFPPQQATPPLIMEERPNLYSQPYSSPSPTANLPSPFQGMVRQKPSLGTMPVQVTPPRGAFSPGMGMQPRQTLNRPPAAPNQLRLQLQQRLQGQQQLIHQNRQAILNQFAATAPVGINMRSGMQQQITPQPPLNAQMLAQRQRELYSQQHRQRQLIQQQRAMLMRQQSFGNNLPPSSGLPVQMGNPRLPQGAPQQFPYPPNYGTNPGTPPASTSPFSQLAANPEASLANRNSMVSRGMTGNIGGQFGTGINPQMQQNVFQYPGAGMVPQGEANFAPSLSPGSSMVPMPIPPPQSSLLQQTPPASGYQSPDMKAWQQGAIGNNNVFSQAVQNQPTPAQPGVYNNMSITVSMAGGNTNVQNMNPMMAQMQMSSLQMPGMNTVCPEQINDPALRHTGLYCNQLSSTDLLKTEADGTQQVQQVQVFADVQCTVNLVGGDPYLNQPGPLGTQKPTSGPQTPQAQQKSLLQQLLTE
Sequence of Nuclear receptor subfamily 5 group A member 2 (Homo sapiens) (O00482 whole entry, looked up): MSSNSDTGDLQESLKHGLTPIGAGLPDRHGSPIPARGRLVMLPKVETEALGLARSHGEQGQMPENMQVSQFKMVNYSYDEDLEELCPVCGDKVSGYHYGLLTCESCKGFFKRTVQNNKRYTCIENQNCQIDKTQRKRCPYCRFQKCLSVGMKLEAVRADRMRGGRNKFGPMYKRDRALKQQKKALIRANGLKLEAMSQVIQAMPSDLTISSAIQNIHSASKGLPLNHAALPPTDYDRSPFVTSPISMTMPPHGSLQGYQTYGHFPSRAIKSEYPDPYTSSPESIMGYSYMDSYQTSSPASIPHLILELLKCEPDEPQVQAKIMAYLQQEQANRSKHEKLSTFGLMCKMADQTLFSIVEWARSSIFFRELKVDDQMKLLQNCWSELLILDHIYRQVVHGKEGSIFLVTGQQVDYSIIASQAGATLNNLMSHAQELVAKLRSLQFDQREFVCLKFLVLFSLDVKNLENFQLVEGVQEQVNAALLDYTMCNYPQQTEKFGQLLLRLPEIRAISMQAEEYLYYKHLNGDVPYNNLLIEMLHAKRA

| Compound | inhibition [1] | inhibition [2] | inhibition [3] | inhibition [4] | inhibition [5] | inhibition [6] | inhibition [7] | inhibition [8] | inhibition [9] | inhibition [10] |
| --- | --- | --- | --- | --- | --- | --- | --- | --- | --- | --- |
| COc1cc2cc(C(=O)Nc3ccc4c(c3)OCCO4)[nH]c2cc1OC | 27.4% | -26.5% | -2.55% | -48.8% | -32.3% | -49.1% | -20.5% | -35.9% | -41.9% | 38.2% |
| CCOc1ccccc1-n1c(SCC(=O)Nc2ccccc2C(=O)O)nc2ccccc2c1=O | 36.2% | 26% | 16.8% | 14.7% | 16% | -6.48% | 9.06% | -14.2% | 30.9% | 49.9% (active) |
| Cc1cc2sc3ccc(C#CC4(O)CCCCC4)cc3c(=O)c2cc1C | 95.4% (active) | 93.6% (active) | 90.4% (active) | 89.7% (active) | 91.2% (active) | 91.2% (active) | 92.6% (active) | 88.9% (active) | 94.2% (active) | 98.3% (active) |
| COc1ccccc1-c1nnc(Sc2nc([N+](=O)[O-])nn2C)o1 | 58.5% (active) | 32.7% (active) | 18.7% | 36.4% (active) | 59.9% (active) | 62% (active) | 38.3% | 64.1% (active) | 46.1% (active) | 65.3% (active) |
| O=C(O)c1ccccc1C(=O)Nc1ccc(Oc2cccc3ccccc23)cc1 | 26% | 32.2% (active) | 28% | 21.7% | 34.5% (active) | 29.8% | 57% (active) | 13.4% | 77.6% (active) | 75.2% (active) |
| CSC1SCC2C(=O)N(C)C(C(C)C)C(=O)OCC(NC(=O)c3cnc4ccccc4n3)C(=O)NC(C)C(=O)N(C)C1C(=O)N(C)C(C(C)C)C(=O)OCC(NC(=O)c1cnc3ccccc3n1)C(=O)NC(C)C(=O)N2C (stereo not given) | 96.8% (active) | 96.7% (active) | 85.7% (active) | 96.8% (active) | 86.5% (active) | 107% (active) | 97.1% (active) | 97.3% (active) | 62.2% (active) | 51.1% (active) |
| COc1ccc(/C=C2\SC(=O)N(CCCC(=O)Nc3ccc(C(=O)O)cc3)C2=O)cc1 | 78% (active) | 71.8% (active) | 72.8% (active) | 63.3% (active) | 74.1% (active) | 75.4% (active) | 71.5% (active) | 58.1% (active) | 88.3% (active) | 93.3% (active) |
